From PubChem BioAssay (NCI)
“And” between values parts separate entries of the source, which are not always exact repeats. Equal values may be shown once. Compounds without any hit were thinned out: in the full panel of roughly 79,000, 15% have a hit. Values without a mark were called inactive. The source made the active and inactive calls. Rule as the data show it: active = growth inhibition above about 70%; inactive = the rest.

What was measured:
[1] = NCI Yeast Anticancer Drug Screen. Data for the rad50 strain (AID 155);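 also: 0% = growth of vehicle-only cultures of the same strain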; conditions: S. cerevisiae rad50 strain growth inhibition, hits give high values; at 50.0 µM unless noted
Outline: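 Growth of the mutant yeast was measured after compound exposure and referenced to vehicle-treated cultures.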

[2] = NCI Yeast Anticancer Drug Screen. Data for the mec2-1 strain (AID 157); conditions: S. cerevisiae mec2-1 strain, hits give high values; at 50.0 µM unless noted
Outline: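 Yeast mec2-1 mutant treated with compound. Readout: growth inhibition vs vehicle controls.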

[3] = NCI Yeast Anticancer Drug Screen. Data for the sgs1 mgt1 strain (AID 161);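 also: 0% = growth of cultures given vehicle only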; conditions: S. cerevisiae sgs1 mgt1 strain, hits give high values; at 50.0 µM unless noted
Outline: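 Mutant yeast exposed to compound; growth scored against vehicle-only wells.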

[4] = NCI Yeast Anticancer Drug Screen. Data for the cln2 rad14 strain (AID 165);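 also: 0% = growth equal to vehicle treated cultures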; conditions: S. cerevisiae cln2 rad14 strain, hits give high values; at 50.0 µM unless noted
Outline: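 cln2 rad14 yeast strain; compound exposure; growth inhibition read vs vehicle controls.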

[5] = NCI Yeast Anticancer Drug Screen. Data for the bub3 strain (AID 167); conditions: S. cerevisiae bub3 mutant strain, hits give high values; at 50.0 µM unless noted
Outline: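 Whole-cell yeast assay. The mutant strain was incubated with compounds, and growth inhibition was determined by comparison with vehicle-treated cells.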

[6] = NCI Yeast Anticancer Drug Screen. Data for the mlh1 rad18 strain (AID 175); conditions: S. cerevisiae mlh1 rad18 strain growth inhibition, hits give high values; at 50.0 µM unless noted
Outline: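 Yeast w/ defined DNA-repair lesions; compound exposure; growth vs vehicle controls → % inhibition.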

Row | Compound | growth inhibition [1] | growth inhibition [2] | growth inhibition [3] | growth inhibition [4] | growth inhibition [5] | growth inhibition [6]
1 | NCC1COC(c2ccccc2)(c2ccccc2)O1 (centres undefined) | -2.25% | -12.4% | -12.9% | -32.5% | 17.8% | -7.65%
2 | CC(=O)N(c1nc2ccccc2s1)N1C(=O)c2ccccc2C1=O | -18.8% | -33.3% | -17.9% | -2.15% | -40.2% | -20.2%
3 | COc1cc(O)c2c(=O)cc(-c3ccc(O)cc3O)oc2c1CC=C(C)C | 43.5% | 0.4% | -0.25% | 17.7% | -2.8% | -20.5%
4 | CC(C)N(C(=O)C12C3C4C1C1C2C3C41C(=O)N(C(C)C)C(C)C)C(C)C (centres undefined) | -1.85% | -9.2% | -12.9% | -1% | 8.45% | -26.5%
5 | COc1ccc2nc(C(=O)c3ccccc3)c(C)cc2c1 | 8.4% | -28.5% | -10.7% | 1.8% | -10.9% | -13.2%
6 | O=c1c2ccccc2n2c(=S)[nH]nc2n1-c1ccccc1 | -2.7% | 3.55% | -12.2% | 6.95% | 0.05% | -10.8%
7 | Nc1cccc(B(O)O)c1 | -16.6% | -65% | -34.3% | -5.75% | -29.6% | -15.8%
8 | CN(C)N=Nc1ccc(/C=C/C(=O)O)cc1 | 15.2% | 4.8% | 11.4% | 1.65% | 8.55% | -4.95%
9 | CC1CCCC(CC(=O)O)(CC(=O)O)C1 (centres undefined) | -14.1% | -33.6% | -5.1% | -29.3% | -4.1% | -21.4%
10 | COc1ccc2cc3n(c(=O)c2c1OC)CCc1cc2c(cc1-3)OCO2 | 11.9% | -20.7% | 14.2% | 25.4% | 2.8% | -0.45%
11 | O=C(Nc1ccc(-c2cn3ccccc3n2)cc1)c1ccccc1O | 7.7% | -11.8% | 20.6% | 36.1% | 10.2% | 4.75%
12 | C=C1c2nc3ccccc3n2C=C(c2ccc(C)cc2)N1c1ccc(C)cc1 | 24.6% | 18% | 16.2% | 25% | 11.2% | 29.8%
13 | COc1ccccc1NC(=O)Oc1c(C(C)C)cccc1C(C)C | -5.35% | 5.75% | -3.7% | -1.1% | 20% | -17.4%
14 | COc1ccc2c(c1)-c1c(ccc(OC)c1O)CC(c1ccccc1)[N+](C)(C)CC2 (centres undefined) | -5.8% | 10.7% | -5.55% | -12.4% | 2.25% | -2.5%
15 | CCCCCCCCCCCCCCCCCC(=O)N/N=C\c1c(O)ccc2ccccc12 | 21.4% | 11.7% | 4.85% | 2.15% | -10.1% | 20.2%
16 | CSC(=S)N/N=C(\C)c1cccs1 | 7.05% | 1.85% | 4.75% | -50.9% | -47.5% | 10.8%
17 | CCOC(=O)C(N)CSC(=O)NC (centres undefined) | 24.9% | -3.4% | 16% | 3.2% | 20.9% | -49.5%
18 | O=C(c1ccc(Cl)cc1)c1ccccc1C(=O)c1ccc(Cl)cc1 | 0.8% | -12.1% | 6.6% | -4.45% | 23% | 15.1%
19 | Cc1ccc(N(C)S(=O)(=O)c2ccccc2)cc1 | 11.4% | -31.3% | 15.4% | 4.25% | 22.6% | 4.55%
20 | CN(Cc1cc(Br)cc(Br)c1O)Cc1c(O)ccc2ccccc12 | 98.8% (active) | 98.8% (active) | 98.8% (active) | 97.3% (active) | 98.2% (active) | 98.8% (active)

Row | Compound | growth inhibition [1] | growth inhibition [2] | growth inhibition [3] | growth inhibition [4] | growth inhibition [5] | growth inhibition [6]
21 | Cc1ccc(S(=O)(=O)OCCN(CCOS(=O)(=O)c2ccc(C)cc2)c2cccc([N+](=O)[O-])c2)cc1 | 22.9% | 8.85% | 7.85% | 22.4% | -0.3% | 21.4%
22 | CC(C)C(=O)NS(=O)(=O)c1ccccc1 | -14.6% | -3.8% | 0.5% | -7.55% | -14.4% | -27.9%
23 | O=C(O)CCN(CCCCN(CCC(=O)O)CCC(=O)O)CCC(=O)O | 4.7% | 7.05% | -10.7% | 1.4% | 1.25% | -4.15%
24 | O=C(CNC(=O)C(CSC(c1ccccc1)c1ccccc1)NC(=O)C(CSC(c1ccccc1)(c1ccccc1)c1ccccc1)NC(=O)OCc1ccccc1)OC(c1ccccc1)c1ccccc1 (centres undefined) | 4.15% | 3.1% | -6.25% | -4.25% | -1.85% | 20.7%
25 | C=CC(=O)OCCN(CCCC)CCCC | -12.9% | -0.2% | -10.9% | -10.8% | 6.75% | 21.5%
26 | C#CCN(N=O)C(=O)NCCCCC(NC(C)=O)C(=O)NCc1ccccc1 (centres undefined) | 3.4% | -16.9% | -16.9% | 5% | -16.2% | -15.1%
27 | Nc1ccccc1C1CCCCC1 | 32.1% | -13.6% | 52% | -19.4% | 3.95% | 26.6%
28 | CS(=O)(=O)Nc1c(-c2ccccc2)oc2ccccc2c1=O | -12.1% | -0.8% | -6.5% | -33.6% | 11.3% | -3.85%
29 | CC(CN(C)C)C(=O)/C=C/c1ccc(Cl)cc1 (centres undefined) | 20% | 19% | 1.75% | 2.8% | -13.7% | 18.4%
30 | Fc1cccc(C(Nc2nncs2)Nc2nncs2)c1F | 5.5% | 8.95% | 29.8% | -1.2% | 5.15% | 28.2%
31 | Oc1ccc(Br)cc1/C=N/N1CCN(/N=C/c2cc(Br)ccc2O)CC1 | 22.9% | 6.2% | 35.2% | 14.9% | 1.7% | 25.1%
32 | Cc1cnc(N)cn1 (tested in a mixture with another compound) | -0.05% | -6% | 1.1% | -52.2% | 3.4% | 8.1%
33 | Cc1[nH]c(=O)[nH]c(=O)c1CCO | -8.9% | -2.6% | -4.25% | -29.4% | -28.3% | -13.4%
34 | Clc1ccc(/C=N\OCc2ccc(Cl)c(Cl)c2)cc1Cl | -9.85% | -13.1% | 2.1% | -17.9% | -4.85% | -5.25%
35 | CSc1cc(Cl)c(C(=O)Nc2ccccc2)cc1S(=O)(=O)n1cc[nH]c1=O | 0.2% | -10.6% | -6.35% | -8.95% | -1.35% | 8.05%
36 | O=c1[nH]c(=O)n(C2OC(CO)C(O)C2Br)cc1Br (centres undefined) | -2.25% | -3.3% | -6.8% | -7.6% | 0.65% | 23.9%
37 | FC(F)(F)C1CCCCC1[Si](C1CCCCC1C(F)(F)F)C1CCCCC1C(F)(F)F (centres undefined) | 32.8% | -11.2% | 13.7% | 10.5% | -5.55% | 5.7%
38 | COc1cc(C(O)C2C(=O)OCC2C2(c3ccc4c(c3)OCO4)SCCCS2)cc(OC)c1OC (centres undefined) | 36.1% and -8.8% | -2.8% and -8.95% | 35.4% and -21.5% | 7.2% and 1.7% | 10.1% and -2.95% | 1.45% and 17.2%
39 | CN(N=O)C(=O)NCCn1cnc2c(=O)[nH]cnc21 | -6.55% | 14.4% | -5.35% | -56.8% | 1.2% | -11.8%
